Bioassay records (PubChem)
ELG1 genotoxic: induces genotoxicity in HEK293T cells with luciferase-tagged ELG1. HEK293T ELG1-luciferase reporter, luminescence, 16 h. Potency, µM (top dose mostly 46 µM), for the others: top-dose activity change, positive = activation, actives largely listed as activators. hit rate 1.3% among 330,000. AID 504466; also: % of control where 0% means no effect; nearly all actives have a fitted effect of over 60% in size
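Step 1: seed 2,000 HEK293T ELG1-luciferase cells per well. Step 2: add compound or DMSO, incubate 16 hr at 37 °C. Step 3: ONE-Glo, 30 min at room temperature, read luminescence.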
FLuc modulator: inhibits or activates purified firefly luciferase, miR-21 counter-screen; P08659; purified FLuc, Km substrates, luminescence inhibition; Potency, µM (series often up to 57.5 µM), for inactives: at the top dose activity change, negative = inhibition, usual class: inhibitors; hit rate 6.9% among 360,000; AID 588342;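 also: plate controls were vehicle for no effect and reference inhibitor for full effect; nearly all actives have a fitted effect of over 55% in size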
Target sequence (P08659 whole entry, looked up): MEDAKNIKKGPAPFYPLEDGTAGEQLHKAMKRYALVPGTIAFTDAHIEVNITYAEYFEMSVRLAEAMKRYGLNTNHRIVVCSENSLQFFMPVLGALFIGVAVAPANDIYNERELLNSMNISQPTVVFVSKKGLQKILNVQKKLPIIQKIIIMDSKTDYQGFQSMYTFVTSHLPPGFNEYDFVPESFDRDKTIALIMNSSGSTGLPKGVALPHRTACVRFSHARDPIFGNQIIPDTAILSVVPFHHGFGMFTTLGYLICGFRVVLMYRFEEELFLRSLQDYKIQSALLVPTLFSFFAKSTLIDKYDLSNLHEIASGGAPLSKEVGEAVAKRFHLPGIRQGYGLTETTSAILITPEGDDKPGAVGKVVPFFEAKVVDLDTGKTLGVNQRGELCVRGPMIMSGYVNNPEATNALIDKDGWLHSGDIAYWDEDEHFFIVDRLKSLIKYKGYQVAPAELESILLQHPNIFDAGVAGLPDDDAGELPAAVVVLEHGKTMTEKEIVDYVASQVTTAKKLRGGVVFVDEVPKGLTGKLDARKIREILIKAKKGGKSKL
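Biochemical qHTS of compounds, final roughly 60 µM downward over six points, against 10 nM purified firefly luciferase using Km concentrations of substrates (10 uM D-luciferin, 10 uM ATP) in Tris acetate pH 7.5 buffer; luminescence output.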
p53 reactivation: mutant p53 re-activation in reporter cells | AID 504706 | H1299 p53-A138V BP100-luciferase reporter, luminescence, 24 h | Potency, µM (doses to about 92.2 µM), without a hit: at the highest dose activity change, positive = activation, hits mostly activators | hit rate 0.063% among 320,000; also: % of control where 0% means no effect; nearly all actives have a fitted effect of over 45% in size
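H1299 (p53-null), stable ts p53-A138V + BP100-Luc; 1000 cells/well, Opti-MEM/10% FBS; cpd 4 pt, 1:5; 24 h, 37 deg C, 5% CO2; detection reagent 10 min RT; luminescence.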
SMN2 splice up: increases expression of the SMN2 splice variant | HEK293 SMN2-luciferase splicing reporter, luminescence, 30-36 h | Potency, µM (top dose mostly 46.1 µM), for the others: top-dose activity change, positive = activation, hits mostly activators | hit rate 2.8% among 210,000 | AID 1458; also: % of control where 0% means no effect; nearly all actives have a fitted effect of over 55% in size
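HEK293 cells carry an SMN2 minigene-luciferase reporter in which exon 7 inclusion puts luciferase in frame. Cells were seeded at 2000 cells/well, attached for 10-12 hours, then exposed to compounds for 30-36 hours at 37C before ONE-Glo luminescence.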
Rab9 promoter act: activates the Rab9 promoter. Huh7 Rab9 promoter-luciferase reporter, luminescence, 24 h. AID 485297. hit rate 2.8% among 320,000. Potency, µM (titrated, usually from 9.22 µM), inactives show at the highest dose activation, negative = inhibition, most hits filed as activators; also: % of control where 0% means no effect; nearly all actives have a fitted effect of over 60% in size
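Measured in stably transfected Huh7 cells bearing a Rab9 promoter–luciferase construct: 24 h compound treatment at 37 °C, followed by luminescence detection.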
NPC1 promoter act: activates the NPC1 promoter; Potency, µM (titrated, usually from 9.22 µM), for the others: at the highest dose activation, actives largely listed as activators; hit rate 2.4% among 320,000; Huh7 NPC1 promoter luciferase reporter, 24 h; AID 485313; also: % of control where 0% means no effect; nearly all actives have a fitted effect of over 60% in size
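Cells: Huh7 expressing luciferase under the NPC1 promoter, 1500/well. Seeded 2 h, compound added, incubated 24 h at 37 °C. Luciferase reagent, 10 min ambient, then luminescence.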
An asterisk follows results filed as active; [ ] = dose if it differs, or a comment. This is a sample that favours compounds with a hit; in the whole collection about 7.3% have one here. Calls follow the shape of the dose curve; as a rule, active = well fitted curve in the direction sought with a large enough effect; inconclusive = small, poorly fitted or top-dose-only effect, or another doubt; inactive = no such curve, though single readings can be large; an effect the other way counts as inactive or inconclusive. Potency is read from the fitted curve at half-maximal effect.

O=C1/C(=C/c2ccncc2)CCc2ccccc21 was read as ELG1 genotoxic 4%, FLuc modulator 8.5µM*, p53 reactivation inconclusive, Rab9 promoter act -4% and NPC1 promoter act 0%.
Cc1cc(/C=C(\C#N)C(=O)O)c(C)n1-c1ccc(Br)cc1 was read as ELG1 genotoxic 4%, FLuc modulator 17µM*, p53 reactivation 0%, Rab9 promoter act 1% and NPC1 promoter act -5%.
For O=C(c1cc(COc2ccc(F)cc2F)on1)N1CCSCC1 the results were ELG1 genotoxic 21µM*, FLuc modulator 15µM*, p53 reactivation 6%, Rab9 promoter act 2.5µM* and NPC1 promoter act inconclusive.
CN(C)CCCNc1cc(C(C)(C)C)nc2c(-c3ccccc3)cnn12 was read as ELG1 genotoxic inconclusive, FLuc modulator 8.5µM*, p53 reactivation 2%, Rab9 promoter act 4µM* and NPC1 promoter act 3.5µM*.
For Cn1c(CO)cnc1SCc1ccc(Cl)cc1 the results were ELG1 genotoxic 7%, FLuc modulator -16%, p53 reactivation 1%, SMN2 splice up 8%, Rab9 promoter act inconclusive and NPC1 promoter act 3.5µM*.
Screening C/C(=N\NC(=O)c1cccc(N/N=C(\C)c2ccco2)c1)c1ccco1 returned ELG1 genotoxic 12%, FLuc modulator 13µM*, p53 reactivation 15%, SMN2 splice up -4%, Rab9 promoter act inconclusive and NPC1 promoter act 16%.
Screening CC(C)C(=O)O/N=C(\N)c1ccccn1 returned ELG1 genotoxic 3%, FLuc modulator -5%, p53 reactivation inconclusive, SMN2 splice up 6%, Rab9 promoter act -1% and NPC1 promoter act 3%.
For C[C@H](NC(=O)[C@@H]1C[C@H]1[C@@H](NC(=O)OCc1ccccc1)c1ccccc1)c1ccccc1 the results were SMN2 splice up -13%.
For CCc1ccc(OCC(=O)NNC(=O)Cc2cccs2)cc1 the results were ELG1 genotoxic -1%, FLuc modulator 1%, p53 reactivation 0%, SMN2 splice up -9%, Rab9 promoter act 2% and NPC1 promoter act 0%.
Cc1cc(C=O)c(C)n1-c1sc2c(c1C(=O)O)CCCC2 was read as ELG1 genotoxic 1%, FLuc modulator 1%, p53 reactivation -1%, SMN2 splice up -3%, Rab9 promoter act -4% and NPC1 promoter act -5%.
`O=C(NN=C1CCCCCC1)c1cc2ccccc2cc1O` gave ELG1 genotoxic 7%, FLuc modulator 17µM*, p53 reactivation 1%, Rab9 promoter act 7% and NPC1 promoter act -4%.
`Clc1nc2ccccc2cc1-c1nnn(-c2ccccc2)n1` gave ELG1 genotoxic 16µM*, FLuc modulator 2.4µM*, p53 reactivation 2%, Rab9 promoter act 1.6µM* and NPC1 promoter act 3.2µM*.
For Cc1ccccc1Cn1ccc(NC(=O)c2nn3cccnc3c2Cl)n1 the results were ELG1 genotoxic 5%, FLuc modulator 17µM*, p53 reactivation 14%, SMN2 splice up -10%, Rab9 promoter act 27% and NPC1 promoter act 12%.
O=C(O)c1ccc(-c2ccc(OS(=O)(=O)c3ccccc3F)cc2)cc1 was read as ELG1 genotoxic inconclusive, FLuc modulator 12µM*, p53 reactivation 10%, Rab9 promoter act inconclusive and NPC1 promoter act inconclusive.
O=C(COc1cc2oc(=O)c3c(c2cc1Cl)CCC3)N1C[C@H]2C[C@@H](C1)c1cccc(=O)n1C2 was read as ELG1 genotoxic 6%, FLuc modulator 2%, p53 reactivation 13%, Rab9 promoter act -5% and NPC1 promoter act -2%.
For CC(=O)OCC(=O)[C@@]12OC3(CCCC3)OC1CC1C3CCC4=CC(=O)C=C[C@@]4(C)[C@]3(F)C(O)C[C@]12C (stereo partly specified) the results were SMN2 splice up 0%.
For Cc1ccc(S(=O)(=O)c2cn(C)c3cc(N4CCCCCC4)c(F)cc3c2=O)cc1 the results were FLuc modulator 4%.
COc1cc2c(C#N)c(N3CCN(C)CC3)nc(N)c2c(N)n1 was read as ELG1 genotoxic inconclusive, FLuc modulator inconclusive, p53 reactivation 4%, SMN2 splice up 13%, Rab9 promoter act 8% and NPC1 promoter act -4%.
`CCOC(=O)C1CCCN(c2ncnc3c2cnn3-c2ccc(Cl)cc2)C1` (stereo unspecified) gave ELG1 genotoxic 6%, FLuc modulator 12µM*, p53 reactivation -9%, SMN2 splice up 27%, Rab9 promoter act inconclusive and NPC1 promoter act inconclusive.
Screening COc1cc(C2OC(=O)c3c2ccc(OC)c3OC)ccc1O (stereo unspecified) returned FLuc modulator -3%, Rab9 promoter act -3% and NPC1 promoter act -24%.
For CC(C)C[C@@H](CC(=O)N[C@@H](CCC(=O)O)CC(=O)O)NC(=O)[C@@H]1CCCC[C@H]1NC(=O)C[C@H](CCCN)NC(=O)C[C@H](Cc1ccccc1)NC(=O)[C@@H]1CCCC[C@H]1N the results were SMN2 splice up -5%.
C/C(=N\NC(=O)c1cccc(N/N=C(\C)c2cc(O)ccc2O)c1)c1cc(O)ccc1O was read as ELG1 genotoxic -15%, FLuc modulator 12µM*, p53 reactivation 9%, SMN2 splice up -56%, Rab9 promoter act -35% and NPC1 promoter act -18%.
For CS(=O)(=O)N1CCC[C@@]2(CCN(Cc3ccc(C#N)cc3)C2)C1 the results were SMN2 splice up -12%.
`Nc1cc(N)nc(SCC(=O)N2CCc3ccccc32)n1` gave ELG1 genotoxic 13%, FLuc modulator inconclusive, p53 reactivation 25%, SMN2 splice up inconclusive, Rab9 promoter act inconclusive and NPC1 promoter act inconclusive.
CCOC(=O)c1ccc(NC(=O)c2ccccc2)cc1 was read as ELG1 genotoxic inconclusive, FLuc modulator -3%[2.3 µM], p53 reactivation inconclusive, SMN2 splice up 10µM*, Rab9 promoter act 2.8µM* and NPC1 promoter act 2.8µM*.
`CC(=O)Oc1ccc(-c2nc3ccccc3c(=O)o2)cc1` gave ELG1 genotoxic -3%, FLuc modulator 9.5µM*, Rab9 promoter act 1% and NPC1 promoter act -5%.
For Cc1cc2c(n1-c1ccc(C(=O)NCCc3ccc(Cl)cc3)cc1)CCC(C)C2 (stereo unspecified) the results were FLuc modulator -14%.
For OCC1OC(n2cnc3c(Cl)ncnc32)C(O)C1O (stereo unspecified) the results were SMN2 splice up -4%.
